Screening results as filed in PubChem.
In the library only some 6.2% were active in any assay of this set; here they are far more common.
Lassa entry inh – Lassa virus entry inhibition; 1.2% of 300,000 active; Lassa virus pseudotype entry inhibition, cell reporter; Potency, µM (top dose mostly 37.9 µM), inactives show at the highest dose activity change, negative = inhibition, most hits filed as inhibitors; calls by dose curve; tested in HEK293 cells; further: potency means the concentration at half of the fitted maximal effect; nearly all actives have a fitted effect of over 50% in size
FMDV inh – blocks foot and mouth disease virus; FMDV antiviral cell-based qHTS; Potency, µM (top dose mostly 57.9 µM), for the others: top-dose activity change, negative = inhibition, most hits filed as inhibitors; 1.2% of 410,000 active; calls by dose curve; tested in HEK293T cells; further: read-out not given here; potency means the concentration at half of the fitted maximal effect; nearly all actives have a fitted effect of over 45% in size
HCMV antiviral – inhibitors of human cytomegalovirus; HFF cells, HCMV-luciferase reporter, 72 h; active compounds read low; activity change, negative = inhibition, % at 57.5 µM; 4.5% of 410,000 active; in the data active means activity change below about -60%; inconclusive means no clear call, values can overlap the other calls; inactive means above about -39%
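Compounds were evaluated in HFFs infected with an HCMV luciferase reporter virus (MOI 1 PFU/cell). Luciferase in lysates collected 72 h post infection served as the replication measure.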
Marburg entry inh – blocks Marburg virus binding to or entry into cells; Potency, µM (top dose mostly 37.8 µM), inactives show at the highest dose activity change, negative = inhibition, usual class: inhibitors; Marburg virus pseudotyped entry inhibition, cell reporter; 1.8% of 300,000 active; AID 540276; calls by dose curve; tested in HEK293 cells; further: potency means the concentration at half of the fitted maximal effect
* hit, by the source's call; ! = not active in a repeat; [ ] = dose if it differs, or a comment. On the % scale 0 is the no-effect control and ±100 the full control effect.

What do the screens show for `COc1ccc2oc(=O)c(-c3nc(-c4cccs4)no3)cc2c1`?
Lassa entry inh: -2.6%[46.1 µM]; FMDV inh: 4.9%; HCMV antiviral: 2.3

How did Cc1cccc(-c2nc(CN3CCCC(C(=O)NC4CCC(C)CC4)C3)c(C)o2)c1 (stereo not drawn) do in these assays?
Lassa entry inh: -18.3%; FMDV inh: -21.5%; HCMV antiviral: -6.0; Marburg entry inh: inconclusive

What do the screens show for `Cc1cc2nn(-c3ccccc3)nc2cc1NC(=O)c1cccc2c(Cl)cccc12`?
Lassa entry inh: 1.0%[46.1 µM]; FMDV inh: 31.3%; HCMV antiviral: 20.1; Marburg entry inh: 2.8%[46.1 µM]

What do the screens show for `CCCn1c(SCC(=O)Nc2cccc(S(=O)(=O)N(C)C)c2)nc2ccccc2c1=O`?
Lassa entry inh: -16.4%[46.1 µM]; FMDV inh: 11.0%; HCMV antiviral: -16.9; Marburg entry inh: 11.2µM*

How did CC1CCCN(S(=O)(=O)c2ccc(C(=O)Nc3ccccc3-c3nc4ccccc4[nH]3)cc2)C1 (stereo not drawn) do in these assays?
Lassa entry inh: 5.8%; FMDV inh: -9.0%; HCMV antiviral: -3.4; Marburg entry inh: inconclusive

Results for CCc1ccc(NC(=O)c2ccc(CNS(=O)(=O)c3ccc4c(c3)C(C)(C)C(=O)N4C)cc2)cc1 ?
Lassa entry inh: -17.0%[46.1 µM]; FMDV inh: inconclusive; HCMV antiviral: inconclusive

What do the screens show for `Cc1ccc(S(=O)(=O)CCC(=O)N2CCN(c3ccc(Cl)cc3)CC2)cc1`?
Lassa entry inh: -26.6%; FMDV inh: inconclusive; HCMV antiviral: -70.1*; Marburg entry inh: -12.5%

How did COc1ccc(C2=NN(C(=O)COc3ncnc4ccccc34)C(c3ccco3)C2)cc1 (stereo not drawn) do in these assays?
Lassa entry inh: inconclusive; FMDV inh: -12.6%; HCMV antiviral: 49.9; Marburg entry inh: inconclusive

How did Cc1cccc(/C=C/C(=O)c2ccc([N+](=O)[O-])o2)c1 do in these assays?
FMDV inh: 25.1µM*; HCMV antiviral: -102.9*

Results for C=C(C)c1cccc(C(C)(C)NC(=O)Nc2cccnc2)c1 ?
Lassa entry inh: inconclusive; FMDV inh: 0.0%; HCMV antiviral: -9.4; Marburg entry inh: inconclusive

How did Cc1ccc(CNC(=O)c2ccc(-n3c(C)cc4c3CCCC4)cc2)cc1 do in these assays?
Lassa entry inh: inconclusive; FMDV inh: -3.3%; HCMV antiviral: -7.7

Results for O=C(NCC1CCN(Cc2ccc(F)cc2)CC1)c1cc2ccc3cccnc3c2[nH]1 ?
Lassa entry inh: inconclusive; FMDV inh: 0.0%; HCMV antiviral: -68.1*

What do the screens show for `O=C1CSC2(C(=O)N(Cc3ccccc3F)c3ccccc32)N1c1ccc(F)cc1` (stereo not drawn)?
Lassa entry inh: -8.1%[46.1 µM]; FMDV inh: inconclusive; HCMV antiviral: -14.9

How did O=c1ccc2ccccc2n1Cc1cccc(F)c1 do in these assays?
FMDV inh: 10.0%; HCMV antiviral: -62.3*

How did COc1cc(-c2noc(-c3ccc(NCCc4ccccc4)c([N+](=O)[O-])c3)n2)cc(OC)c1OC do in these assays?
Lassa entry inh: -16.8%[46.1 µM]; FMDV inh: -3.6%; HCMV antiviral: 24.3; Marburg entry inh: -17.0%[46.1 µM]

What do the screens show for `Cc1n[nH]c(=S)n1Cc1ccccc1`?
FMDV inh: -7.4%; HCMV antiviral: -82.2*

Results for Cc1nc2c3cc(F)ccc3n(CCN3CCCCC3)c2s1 ?
Lassa entry inh: -28.8%[46.1 µM]; FMDV inh: -22.1%; HCMV antiviral: 34.9; Marburg entry inh: 7.08µM*

What do the screens show for `COc1ccccc1CNS(=O)(=O)c1ccc2c(c1)NC(=O)CC(=O)N2`?
Lassa entry inh: 9.0%[46.1 µM]; FMDV inh: -10.1%; HCMV antiviral: 1.1; Marburg entry inh: -1.1%[46.1 µM]

How did COC(=O)c1[nH]c2cccc(OC)c2c1NC(=O)C(C)N1CCC(C)CC1 (stereo not drawn) do in these assays?
Lassa entry inh: 11.3%; FMDV inh: 1.2%; HCMV antiviral: -22.8; Marburg entry inh: 13.7%

How did CCc1ccc(NC(=O)CCCc2nnc3n(CC(C)C)c(=O)c4sccc4n23)cc1 do in these assays?
Lassa entry inh: -1.7%[46.1 µM]; FMDV inh: -8.4%; HCMV antiviral: -26.3

What do the screens show for `CC(C)c1ccc(NC(=O)C2C3C=CC4(O3)C2C(=O)N(CCCN2CCCCC2)C4C(=O)NC2CCCCC2)cc1` (stereo not drawn)?
FMDV inh: -9.7%; HCMV antiviral: -77.2*; Marburg entry inh: 2.8%[46.1 µM]

What do the screens show for `NC(=S)N1OC[C@@H]2COc3ccc4ccccc4c3[C@@H]21`?
Lassa entry inh: 5.1%; FMDV inh: -0.5%; HCMV antiviral: -67.5*; Marburg entry inh: inconclusive

How did CCN(CC)c1ccc(NC(=O)CN(C)S(=O)(=O)c2cccc3nsnc23)c(C)c1 do in these assays?
Lassa entry inh: 3.0%[46.1 µM]; FMDV inh: -23.5%; HCMV antiviral: -66.6*; Marburg entry inh: inconclusive

How did CCCCc1c(-c2cccc(Br)c2)ncn1CCc1ccccc1OC do in these assays?
FMDV inh: inconclusive; HCMV antiviral: -100.5*

Results for COCCn1c(C)cc(C(=O)COC(=O)c2ccccc2Br)c1C ?
FMDV inh: 35.5µM*; HCMV antiviral: -82.5*

What do the screens show for `O=C1COc2ccccc2N1Cc1c(F)cccc1Cl`?
FMDV inh: -4.9%; HCMV antiviral: -63.2*

Results for Cc1ccsc1C(=O)NN=C1CCCCCC1 ?
FMDV inh: 34.7%; HCMV antiviral: -98.9*

What do the screens show for `O=C1CC(Sc2ncccn2)C(=O)N1c1ccccc1` (stereo not drawn)?
Lassa entry inh: 14.7%; FMDV inh: -13.0%; HCMV antiviral: 50.7; Marburg entry inh: -11.9%

Results for CCN1CCN(CC(=O)Nc2ccc(Cl)c(S(=O)(=O)N(C)C)c2)CC1 ?
FMDV inh: -10.5%; HCMV antiviral: -24.5

How did Cc1ccccc1-n1nc(C)c2cc(C(=O)N3CCN(S(=O)(=O)c4ccc(F)cc4)CC3)sc21 do in these assays?
Lassa entry inh: inconclusive; FMDV inh: inconclusive; HCMV antiviral: -22.1; Marburg entry inh: 20.6µM*!

What do the screens show for `c1ccc(C2[C@H]3CN(Cc4cccnc4)[C@H](c4ccccc4)C34CC2(c2ccccc2)C4)cc1` (stereo partly drawn)?
FMDV inh: inconclusive; HCMV antiviral: -6.0

What do the screens show for `CCc1ccc2[nH]c(=O)c(CN(Cc3ccc4c(c3)OCO4)Cc3nnnn3C3CCCC3)cc2c1`?
Lassa entry inh: 8.2µM*; FMDV inh: inconclusive; HCMV antiviral: -4.1; Marburg entry inh: inconclusive

What do the screens show for `COc1cccc(NC(=O)Nc2nc(-c3ccc(OC)c(OC)c3)cs2)c1`?
Lassa entry inh: inconclusive; FMDV inh: 25.1µM*; HCMV antiviral: -99.4*; Marburg entry inh: inconclusive

How did CCCCN(C=O)c1c(CC)nc2ccc(C(=O)NCc3ccccc3OC)cn12 do in these assays?
FMDV inh: -13.1%; HCMV antiviral: -26.3

What do the screens show for `CCCCN(C(=O)/C=C/c1ccc(OC)cc1)C1CCS(=O)(=O)C1` (stereo not drawn)?
Lassa entry inh: 0.0%; FMDV inh: -14.8%; HCMV antiviral: -18.2; Marburg entry inh: 9.3%
